Compound activity from PubChem.
TcdB inh: TcdB glycohydrolase inhibition; TcdB glycohydrolase enzymatic assay, plate reader; inhibition, % at 9.99 µM; 350,000 tested, 0.24% active; in the data active means inhibition above about 10%
Mtb BioA inh: inhibitors of Mycobacterium tuberculosis BioA enzyme; purified M. tuberculosis BioA enzyme, plate reader; inhibition, % at 9.99 µM; 360,000 tested, 0.096% active; in the data active means inhibition above about 40%; inconclusive means no clear call, values can overlap the other calls
FadD28 FP inh: inhibitors of Mycobacterium tuberculosis FadD28 bisubstrate binding. FadD28 bisubstrate probe binding, fluorescence polarization. inhibition, % at 12.5 µM. 360,000 tested, 0.22% active. AID 588549; in the data active means inhibition above about 8.5%, passing the limit was not always enough; inconclusive means no clear call, values can overlap the other calls
Yp Topo-I inh: Y. pestis Topo-I inhibition via cleavage products; Y. pestis Topo-I cleavage product accumulation, plate reader; activity, % at 10 µM; 360,000 tested, 0.064% active; AID 504884; in the data active means activity above about 50%, passing the limit was not always enough; inconclusive means no clear call, values can overlap the other calls
A number is an active result; - = inactive; ? = inconclusive; . = no result given; ! = repeats disagree. An excerpt weighted towards active compounds, which were near 0.45% of everything screened.

SMILES	TcdB inh	Mtb BioA inh	FadD28 FP inh	Yp Topo-I inh
O=C(Cn1nnc(-c2ccc3c(c2)OCO3)n1)Nc1ccccc1C(=O)O	-	-	10.8	-
O=C(CCCN1C(=O)/C(=C\c2ccco2)SC1=S)Nc1ccc2ccccc2c1	-	.	-	-
Cc1ccc(CNC(=O)C(Cc2ccccc2)NS(=O)(=O)c2cccs2)cc1 (configuration not stated)	-	-	16	-
O=C(C[C@@H]1C=C[C@H](NC(=O)C2CCOCC2)[C@H](CO)O1)Nc1ccccc1	-	.	.	.
CO[C@@H]1[C@@H](OC(N)=O)[C@@H](O)[C@H](Oc2ccc3c(O)c(NC(=O)c4ccc(O)c(CC=C(C)C)c4)c(=O)oc3c2C)OC1(C)C	-	-	-	-
COc1ccc(-c2nc3c(c(=O)[nH]c(=O)n3Cc3ccccc3)n2Cc2ccccc2)cc1	.	-	-	64.5
C[C@H]1CN([C@@H](C)CO)C(=O)c2cccc(NS(=O)(=O)c3ccccc3)c2O[C@H]1CN(C)Cc1ccc(Oc2ccccc2)cc1	-	-	.	.
O=C(CSc1nc2c(c(=O)n1-c1ccc(Cl)cc1)SCC2)N1CCCC1	.	-	-	-
CCN(CC)C(=O)c1ccc2c(c1)C1C(Cl)C(Sc3ccccc3[N+](=O)[O-])CC1C(C(=O)O)N2 (configuration not stated)	.	.	34	-
O=C(NCCSCc1ccc(Cl)cc1Cl)c1ccc(CN2CCOCC2)cc1	-	-	43	-
COc1ccc(-n2cc(CNCC3CC(=O)N(C4CC4)C3)c(-c3ccccc3Cl)n2)cc1 (configuration not stated)	-	.	-	-
CN(C(=O)CSc1nc2ccccc2c(=O)n1-c1ccccc1F)C1CCS(=O)(=O)C1 (configuration not stated)	-	-	-	-
C[C@H](CO)N1C[C@H](C)[C@@H](CN(C)C(=O)Nc2ccc(C(F)(F)F)cc2)Oc2c(NS(=O)(=O)c3cn(C)cn3)cccc2C1=O	13!	-	-	-
COc1ccccc1Oc1cn[nH]c1-c1ccc(O)cc1O	19	.	-	-
COc1ccc(/C=C(/C#N)c2cccnc2)cc1OC	-	58	-	-
N#CC1=C(N)Oc2cc(N)ccc2C1c1ccsc1 (configuration not stated)	.	.	-	-
COc1ccc(-c2csc(Nc3ccc(S(=O)(=O)Nc4cc(C)on4)cc3)n2)cc1	-	.	10	-
N#C[C@H]1[C@H](c2ccc(C#Cc3ccccc3F)cc2)[C@H](CO)N1C(=O)c1cccnc1	-	-	.	.
COc1ccccc1-c1nc(S(=O)(=O)c2ccccc2)c(N2CCCCC2)o1	-	-	-	-
CCc1cc(/C(Cc2ccccn2)=N\O)c(O)cc1O	15.5	-	-	-
CCCc1cc(C(=O)Nc2ccn(Cc3ccc(C)cc3)n2)no1	-	.	-	-
CCc1cccc2c(/C=N/NC(=O)c3cccc(S(=O)(=O)Nc4ccccc4Cl)c3)c[nH]c12	.	.	34	-
O=C(C[C@H]1C/C=C\CC[C@H](Cc2ccc(F)cc2)C(=O)O[C@@H](c2ccccc2)CNC1=O)N[C@H](CO)Cc1ccccc1	-	-	-	-
Cc1ccc(CNC(=O)C(Cc2ccccc2)NS(=O)(=O)c2ccc(Br)s2)cc1 (configuration not stated)	-	.	50	-
COc1ccc2c3c(n(C)c2c1)[C@@H](CO)N(C(=O)C1CC1)CC31CCN(C(=O)Nc2cccc(F)c2)CC1	-	.	.	.
SMILES	TcdB inh	Mtb BioA inh	FadD28 FP inh	Yp Topo-I inh
CN1CCN(CCCN2c3ccccc3Sc3ccc(Cl)cc32)CC1	-	-	8.2	-
CO[C@@H]1CN(C)C(=O)c2ccc(NS(=O)(=O)c3ccc(-c4ccccc4)cc3)cc2OC[C@H](C)NC[C@H]1C	-	-	.	.
Cc1ccc(Cn2ccc(NC(=O)c3cc(-c4cccs4)on3)n2)cc1	.	-	-	87
Cc1ccc(NC(=O)CN2C(=O)S/C(=C/c3ccc(-c4cc(C(=O)O)ccc4C)o3)C2=O)cc1C	.	-	14	-
CCOC(=O)N1CCN(S(=O)(=O)c2ccc(C(=O)NNc3nc4c(C)cc(C)cc4s3)cc2)CC1	-	-	15	-
CCSc1ccc2c(c1)N(CCCN1CCN(C)CC1)c1ccccc1S2	-	-	-	-
CCCNC(=O)N1CC2(CCN(C(=O)C3CCCC3)CC2)c2c([nH]c3cc(OC)ccc23)[C@H]1CO	-	.	.	.
Cc1ccc(S(=O)(=O)Nc2ccc3c(c2)C(=O)N([C@@H](C)CO)C[C@H](C)[C@H](CN(C)C(=O)CCC(F)(F)F)OCCCC[C@@H](C)O3)cc1	-	-	.	.
CCCCn1nnnc1SCC(=O)c1ccc(C)c(C)c1	.	-	-	52.1
O=C(C[C@H]1C/C=C\CC[C@H](Cc2ccc(F)cc2)C(=O)O[C@@H](c2ccccc2)CNC1=O)N[C@@H](CO)Cc1ccccc1	-	-	-	89
C[C@@H]1CN([C@@H](C)CO)C(=O)c2cc(C3=CCCCC3)cnc2O[C@@H]1CN(C)Cc1cccnc1	-	-	.	.
O=C(NCCCCNC(=O)c1c(F)c(F)c(F)c(F)c1F)c1c(F)c(F)c(F)c(F)c1F	.	-	-	-
Cc1cc(C(=O)NNc2ccc(C)c(C)c2)no1	61	.	-	-
C[C@H](CO)N1C[C@H](C)[C@H](CN(C)S(=O)(=O)c2cn(C)cn2)Oc2ccc(NC(=O)NC3CCCCC3)cc2C1=O	-	-	.	.
COC(=O)C[C@H]1C[C@H]2c3cc(NC(=O)Nc4ccccc4)ccc3O[C@H]2[C@@H](CO)O1	-	-	.	.
C[C@@H]1CCCCO[C@H](CN(C)CC2CCCCC2)[C@@H](C)CN([C@H](C)CO)C(=O)c2cc(NC(=O)NC3CCCCC3)ccc2O1	.	-	.	.
O=C(CCN1C(=O)/C(=C/c2ccco2)SC1=S)Nc1ccc(O)cc1C(=O)O	-	-	21	-
CC(=O)NC[C@@H]1[C@H](c2ccc(-c3ccccc3F)cc2)[C@@H](CO)N1C(=O)C1CC1	-	-	.	.
O=[N+]([O-])c1cccc(-c2csc(Nc3ccccc3)n2)c1	-	-	-	-
O=C(Nc1cc(S(=O)(=O)N2CCOCC2)ccc1N1CCOCC1)c1ccccc1Cl	14	-	-	-
Cc1ccc(NNC(=O)c2ccno2)cc1C	88	.	-	-
O=C(Cc1ccccc1)NNC(=S)NC(=O)c1cccnc1	19	-	-	-
C[C@@H]1CN([C@H](C)CO)C(=O)c2cc(NC(=O)Nc3ccc(F)cc3)ccc2O[C@@H](C)CCCCO[C@H]1CN(C)C(=O)C1CCCCC1	-	-	.	.
O=C(O)c1ccc(-c2nnc(-c3ccccc3)o2)cc1	13	-	-	-
O=C(Nc1ccc(O)cc1)/C(=C\c1ccncc1)NC(=O)c1ccccc1	24	-	-	-
CCOc1cc(/C=C\c2nc(O)c([N+](=O)[O-])c(=O)[nH]2)ccc1OC(C)C	-	-	-	-
C[C@H](CO)N1C[C@H](C)[C@@H](CN(C)C(=O)NC2CCCCC2)OCCCC[C@H](C)Oc2ccc(NS(=O)(=O)c3cccs3)cc2C1=O	-	-	.	.
